Assay results: PubChem BioAssay (NCI)
About 83,000 compounds went through this panel and 20% of them were active in at least one assay; those are over-represented in the sample as a whole.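 Note: values are percent growth. 100 is the growth of untreated cells, values between 100 and 0 indicate rising inhibition; between -100 and 0 indicates cell death.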 A number with no mark means an inactive call. Calls of active or inactive are those of the source. How the source made its calls: active means growth percent below 10; inactive means the rest.

Assays:
Experiment in all cases: NCI-60 one-dose screen, 48 h (100 = growth as untreated, 0 = no growth, -100 = all killed)
Conditions in all cases: 10 µM unless noted
NCI-H23 lung = tested on: NCI-H23 lung
NCI-H226 lung = tested on: NCI-H226 lung
NCI-H322M lung = tested on: NCI-H322M lung
HOP-62 NSCLC = tested on: HOP-62 NSCLC
NCI-H460 lung = tested on: NCI-H460 lung
HOP-92 NSCLC = tested on: HOP-92 NSCLC
NCI-H522 lung = tested on: NCI-H522 lung
A549/ATCC NSCLC = tested on: A549/ATCC NSCLC
786-0 renal = tested on: 786-0 renal
COLO 205 colon = tested on: COLO 205 colon
DU-145 prostate = tested on: DU-145 prostate
K-562 leukemia = tested on: K-562 leukemia
MALME-3M melanoma = tested on: MALME-3M melanoma
MDA-MB-231 breast = tested on: MDA-MB-231 breast
RXF 393 renal = tested on: RXF 393 renal
SF-268 CNS = tested on: SF-268 CNS
SF-295 CNS = tested on: SF-295 CNS
SF-539 CNS = tested on: SF-539 CNS
UACC-257 melanoma = tested on: UACC-257 melanoma
M14 melanoma = tested on: M14 melanoma

Compound | growth (NCI-H23 lung) | growth (NCI-H226 lung) | growth (NCI-H322M lung) | growth (HOP-62 NSCLC) | growth (NCI-H460 lung) | growth (HOP-92 NSCLC) | growth (NCI-H522 lung) | growth (A549/ATCC NSCLC) | growth (786-0 renal) | growth (COLO 205 colon) | growth (DU-145 prostate) | growth (K-562 leukemia) | growth (MALME-3M melanoma) | growth (MDA-MB-231 breast) | growth (RXF 393 renal) | growth (SF-268 CNS) | growth (SF-295 CNS) | growth (SF-539 CNS) | growth (UACC-257 melanoma) | growth (M14 melanoma)
O=C1C2C(C(=O)[N]1[Hg][c]1ccccc1)C1(Cl)C(Cl)=C(Cl)C2(Cl)C1(Cl)Cl (stereo not given) | -8.01% (active) | 82.9% | 45.1% | 47.2% | -20.9% (active) | -84.5% (active) | -87.4% (active) | 78.7% | 26% | -96.5% (active) | -86.6% (active) | 4.39% (active) | -78.4% (active) | -2.38% (active) | -98.6% (active) | -66.4% (active) | 67.8% | 10.3% | -67.8% (active) | -82.3% (active)
CC(=O)Oc1ccccc1C(=O)NCCC[Se]C#N | -13.8% (active) | -22.8% (active) | 2.65% (active) | -38.8% (active) | 1.89% (active) | -18.5% (active) | 65.2% | 28.2% | 104% | 112% | -32.9% (active) | 30.2% | -24.5% (active) | -38.5% (active) | -7.78% (active) | -22.3% (active) | -15.7% (active) | -72.1% (active) | 42.1% | -13.1% (active)
O=C1C(N2CC2)=C(N2CC2)C(=O)C(N2CC2)=C1N1CC1 | -70% (active) | -63.6% (active) | 3.77% (active) | -17% (active) | -30.9% (active) | 41.4% | -53.3% (active) | 6.45% (active) | -76.2% (active) | -100% (active) | -15.5% (active) | 29.2% | -67.5% (active) | 93.3% | -73.4% (active) | 19.9% | -17.9% (active) | -67.1% (active) | -44.1% (active) | -82.4% (active)
CC(=O)O[C@H](C[C@H](C(C)C)N(C)C(=O)[C@@H](NC(=O)[C@H]1CCCCN1C)C(C)C)c1nc(C(=O)N[C@@H](Cc2ccccc2)C[C@H](C)C(=O)O)c(C(C)C)s1 | 22.9% | 58.9% | 35.8% | 20% | 6.51% (active) | 51.5% | -21.1% (active) | 8.67% (active) | 16% | -60% (active) | -0.791% (active) | 6.34% (active) | 64.9% | 12.9% | 44.1% | 27.7% | -0.193% (active) | -10.7% (active) | 41.5% | 4.52% (active)
C#C[C@]1(OC(=O)CCCCCC)CC[C@H]2[C@@H]3CCC4=CC(=O)CC[C@@H]4[C@H]3CC[C@@]21C | 19% | 54.8% | 49.5% | 35.5% | 21.2% | 58.6% | 20.5% | 46.1% | 56.5% | 29.3% | 72.1% | 20.7% | 77.1% | 59.7% | 58.8% | 50.7% | 32.2% | 47.9% | 55% | 25.6%
CC12CC=CCC1CCC1C2CCC2(C)C(c3ccc(=O)oc3)CCC12O (stereo not given) | -44.2% (active) | -90.6% (active) | -19.9% (active) | -65.2% (active) | -70.4% (active) | 1.77% (active) | -19.9% (active) | -37.7% (active) | -42.4% (active) | -43.6% (active) | -98% (active) | 3.02% (active) | -51.8% (active) | -4.41% (active) | -46.5% (active) | -62.2% (active) | -36.7% (active) | -93.7% (active) | -52.8% (active) | -28% (active)
CSc1nc(Cl)cc(N2CC2)n1 | 103% | 108% | 128% | 103% | 105% | 93% | 126% | 102% | 104% | 139% | 110% | 120% | 105% | 106% | 111% | 99.1% | 115% | 98.8% | 107% | 114%
CC[C@H](C)[C@H](NC(=O)c1ccccn1)C(=O)N(C)[C@H](C[C@@H](OC(C)=O)c1nc(C(=O)N[C@@H](Cc2ccccc2)C[C@H](C)C(=O)OC)cs1)C(C)C | 28.3% | 25.4% | 58.2% | 26.9% | 9.13% (active) | 91.9% | -33.8% (active) | 32.2% | 30.4% | -21.2% (active) | 6.32% (active) | 10.8% | 53.8% | 15.8% | -11.2% (active) | 32.3% | 7.86% (active) | -24% (active) | 69.8% | 4.96% (active)
C/C(Cc1ccc(Cl)cc1)=C(\c1ccc(OCCN2CCOCC2)cc1)c1ccc(OC(=O)Cc2ccccc2)cc1 | 92.9% | 101% | 83% | 102% | 95.8% | 77.2% | 69.7% | 78.9% | 92.6% | 99.8% | 107% | 79.5% | 99% | 96.5% | 94.7% | 95.6% | 99.9% | 108% | 86.1% | 89.4%
COC(=O)[C@@H](C)C[C@H](Cc1ccccc1)NC(=O)c1csc([C@@H](C[C@H](C(C)C)N(C)C(=O)[C@@H](NC(=O)[C@H]2CCCCN2C)C2CC2)OC(C)=O)n1 | 22% | 20.5% | 52.2% | 15.7% | 14.1% | 31.3% | -45.5% (active) | 13% | 21.8% | -69.9% (active) | 2.33% (active) | 9.03% (active) | 63.6% | 23% | 46.9% | 32.8% | 9.01% (active) | -0.629% (active) | 58.3% | 10.8%
COC(=O)[C@@H](C)C[C@H](Cc1ccccc1)NC(=O)c1nc([C@@H](C[C@H](C(C)C)N(C)C(=O)[C@@H](NC(=O)[C@H]2CCCN2C)C(C)C)OC(C)=O)sc1C | 31.8% | 43.4% | 35.2% | 21.1% | 7.21% (active) | 8.77% (active) | -23.7% (active) | 16.1% | 14.3% | -74.2% (active) | 17.7% | 9.29% (active) | 54.4% | 14.1% | 39% | 30.6% | 10.6% | -8.41% (active) | 51.1% | 1.43% (active)
CC(=O)O[C@H]1C(=O)[C@@]2(C)[C@H]([C@H](OC(=O)c3ccccc3)[C@]3(O)C[C@H](OC(=O)[C@H](OC(=O)OC[C@H]4COC(C)(C)O4)[C@@H](NC(=O)c4ccccc4)c4ccccc4)C(C)=C1C3(C)C)[C@]1(OC(C)=O)CO[C@@H]1C[C@@H]2O | 21.6% | 55.5% | 14.9% | 21.7% | 4.16% (active) | 53.4% | 5.12% (active) | 12.5% | 20.2% | -15.1% (active) | 5.18% (active) | 11.6% | 27.2% | -4.56% (active) | -7.11% (active) | 29.7% | -6.58% (active) | -13.3% (active) | 48.3% | -19% (active)
C=COC(=O)CCN1CC1 | 100% | 98.9% | 102% | 95% | 105% | 111% | 107% | 102% | 110% | 114% | 113% | 111% | 112% | 103% | 111% | 106% | 101% | 103% | 105% | 102%
C1CCC([PH+](C2CCCCC2)C2CCCCC2[PH+](C2CCCCC2)C2CCCCC2)CC1.O=C(C1[CH-]CCCC1)C1CCCC[N-]1.[Au] (stereo not given) | -35% (active) | -60.1% (active) | -48% (active) | -9.03% (active) | -49.6% (active) | -36.8% (active) | -22.4% (active) | -39.9% (active) | -77.2% (active) | -45% (active) | -38.7% (active) | 5.08% (active) | -66.3% (active) | -54.9% (active) | -95.2% (active) | -28.5% (active) | -46.8% (active) | -87.9% (active) | -45.6% (active) | -52.2% (active)
CC[C@H](C)[C@@H]([C@@H](CC(=O)N1CCC[C@H]1[C@H](OC)[C@@H](C)C(=O)N[C@H](C)[C@@H](O)c1ccccc1)OC)N(C)C(=O)[C@@H](NC(=O)[C@@H](NC)C(C)C)C(C)C | 27.9% | 66.9% | 50.8% | 25.8% | 9.17% (active) | 11.5% | -36.1% (active) | 21.4% | 21.2% | -72.1% (active) | 10.5% | 11% | 55.6% | 16.9% | 46% | 39% | 10.8% | -13.9% (active) | 65.7% | 1.24% (active)
